The structures appear in SMILES notation. The campaign covered roughly 330,000 compounds. About 220 (0.067%) were called active.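 Rule for the calls: active = over half of replicate activation scores above 10%, or exactly half above 10 with the replicate mean above 10; inconclusive = replicate mean below 10 yet half the replicates above 10; inactive = over half of replicates below 10.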 Many of the other results were omitted from the sample, so actives are more common in it than they were.

The experiment is described as follows: inducers of caspase signal in A1-primed MEFs – cell-based, luminescence, HTS, A1 inhibitor project, primary screen (AID 2462). As to conditions: MEF A1-2A-BIM cells, Caspase-Glo 3/7 luminescence, 3 h; active compounds read high; percent of clofoctol response, vehicle zero; concentration not given here.
As for `CC(NCC(=O)Nc1ccccc1C(=O)NC1CC1)c1ccccc1Cl` (stereo not drawn), the caspase activation was 0.355% (inactive).
As to `O=C(Nc1ccc(Cl)c(Cl)c1)c1ccccc1NC(=O)C1CC=CCC1C(=O)O` (stereo not drawn), the caspase activation is -2.01% (inactive).
Then `CSc1nnnn1-c1c(C)cc(C)cc1C`, with -0.157% (inactive); and `COc1ccc(C(=O)NCCSc2ccccc2C)cc1`, with -1.26% (inactive); and `Cc1ccc(S(=O)(=O)N(CC(O)CN2C(=O)NC(C)(C)C2=O)c2cccc([N+](=O)[O-])c2)cc1` (stereo not drawn), with 0.0755% (inactive).
Take `Cc1ccc(S(=O)(=O)N2CCN(C(=O)CN3C(=O)NC(C)(c4ccc(Cl)cc4)C3=O)CC2)c(C)c1` (stereo not drawn): the caspase activation was -0.688% (inactive).
To `O=C(O)c1ccn(COc2ccc(Br)cc2)n1` belongs -1.22% (inactive); to `O=C(NC1CCCCC1)C1CCC(CNS(=O)(=O)c2ccccc2)CC1` (stereo not drawn), 0.134% (inactive).
With `CCOC(=O)C1=C(CN2CCc3ccccc32)NC(=O)NC1c1cc(C)ccc1C` (stereo not drawn), the caspase activation is -0.324% (inactive).
Then `Cc1ccc(-n2ncc3c2CC(C)(C)CC3NC(=O)CCc2cnn(C)c2)cc1` (stereo not drawn), with 0.222% (inactive); and `CCN(CC(=O)Nc1ccc(OC)cc1)C(=O)CSCc1ccc(C)cc1`, with -0.709% (inactive).
Regarding `CCOC(=O)c1c(NC(=O)CCCN2CCOCC2)sc2c1CC(C)(C)OC2`, the caspase activation was -0.683% (inactive).
Regarding `CC(C)(C)OC(=O)N[C@H](C(=O)OC(C)(C)C)c1ccc(Br)cc1`, the caspase activation is -0.98% (inactive).
As for `Cc1cccc(C(=O)NCc2nnc(SC(C)C(=O)Nc3nnc(C)s3)n2C)c1` (stereo not drawn), the caspase activation is 0.308% (inactive).
On to `O=C(NNC(=O)c1cccc(S(=O)(=O)Nc2ccc(Cl)cc2)c1)c1ccc(=O)[nH]c1`, for which the caspase activation is -1.36% (inactive).
As to `CC(C)CNC(=S)NNC(=O)c1ccccc1OC(F)F`, the caspase activation is 1.35% (inactive).
Turning to `COc1cc2c(cc1OC)C(C(=O)Nc1cc(C)c(OC)c(C)c1)CC(=O)N2` (stereo not drawn), the caspase activation is 0.803% (inactive).
Take `O=C(CSc1nc(Nc2ccccc2)nc(N2CCOCC2)n1)Nc1cc(Cl)ccc1O`: the caspase activation was 0.376% (inactive).
For the compound `COc1ccc(-c2n[nH]c3c2CN(C(=O)c2ccc(F)cc2)CC3)cc1`, the caspase activation was 1.44% (inactive).
In the case of `Cc1cc(=O)[nH]c(S)c1C#N`, the caspase activation was 0.51% (inactive).
Take `NC1=NC(=O)C(Cc2cccc(Cl)c2)S1` (stereo not drawn): the caspase activation is -0.108% (inactive).
As for `Cc1ccc(-c2nnc(CN3CCN(C)CC3)o2)cc1`, the caspase activation was 0.0366% (inactive).
With `CCOC(=O)CSc1ccccn1`, the caspase activation was -0.651% (inactive).
Consider `CC(C)N(C(=O)CN1CCN(S(=O)(=O)c2ccc(Br)s2)CC1)C(C)C`, for which the caspase activation is 1.33% (inactive).
For `COCCCNC(=O)C1CCN(c2ccc(N3CCOCC3)nn2)CC1`, the caspase activation is 0.283% (inactive).
On to `CCOc1ccc(NC(=O)c2ccc(CSc3nnnn3C)cc2)cc1`, for which the caspase activation was -1.46% (inactive).
Consider `CCCCc1ccc(NC(=S)N2CCCC(CO)C2)cc1` (stereo not drawn), for which the caspase activation was -0.669% (inactive).
Consider `COc1cc2c(cc1NC(=O)CN1CCN(S(=O)(=O)c3ccc(F)cc3)CC1)oc1ccccc12`, for which the caspase activation was -0.105% (inactive).
`O=C(NNS(=O)(=O)c1c(F)cc(F)c(Cl)c1F)C12CC3CC(CC(C3)C1)C2`: the caspase activation is 0.494% (inactive).
`CN(C)c1ccc(Nc2c3c4c(cccc4n(C)c2=O)C(=O)c2ccccc2-3)cc1`: the caspase activation was -0.124% (inactive).
Take `CC(C)(C)N(Cc1ccccc1)C(=O)COC(=O)CCc1c[nH]c2ccccc12`: the caspase activation is -1% (inactive).
Then `CCC1=NN(C(=O)Cc2ccc([N+](=O)[O-])cc2)C(O)(c2ccc(Br)cc2)C1` (stereo not drawn), with 1.08% (inactive); and `CNC(=O)COc1ccc(S(=O)(=O)Nc2ccccc2)cc1`, with -0.951% (inactive).
With `CC(=O)Nc1cccc(NC(=O)c2ccc3c(c2)CCN3S(C)(=O)=O)c1`, the caspase activation was 0.604% (inactive).
Consider `CC(C)CC(=O)c1c[nH]c(C(=O)NCc2ccccc2)c1`, for which the caspase activation was 6.29% (active).
To `CN(C(=O)c1cccc(NC(=O)C2CCN(C(=O)OC(C)(C)C)CC2)c1)C1CCC1` belongs 0.788% (inactive); to `CC1=C(C(N)=O)C(c2sccc2C)n2nnnc2N1` (stereo not drawn), -0.851% (inactive); to `Cc1cc(NC(=O)CSc2nc3cc(Cl)ccc3c(=O)n2Cc2ccco2)no1`, 29.5% (active).
Regarding `CN(Cc1c(F)cccc1Cl)C(=O)CNC(=O)c1ccc2c(c1)OCO2`, the caspase activation is -0.444% (inactive).
On to `Cc1cc(NC(=O)CN2C(=O)NC(C)(CCc3ccccc3)C2=O)no1` (stereo not drawn), for which the caspase activation was -0.914% (inactive).
`Cc1ccc(CC2C(=O)N(c3ccc(F)cc3)C(=O)C2C)cc1` (stereo not drawn): the caspase activation was 0.618% (inactive).
Take `Cc1[nH]n(-c2ccccc2)c(=O)c1CCOC(=O)c1ccc(C(F)(F)F)cc1`: the caspase activation is 0.514% (inactive).
On to `CCOCCn1[nH]c2ccccc2c1=O`, for which the caspase activation was -0.169% (inactive).
For the compound `CN(C)C(=O)Cn1c(=O)n(S(=O)(=O)c2ccccc2)c2ccccc21`, the caspase activation was -0.645% (inactive).
Turning to `C/C(=C/C(=O)N1CCN(C)CC1)C(=O)O`, the caspase activation was 0.653% (inactive).
`CCCN(c1ccc(C)cc1)c1nc(=O)c2cccnc2s1`: the caspase activation was 0.23% (inactive).
Consider `Cc1cc(C)nc(NNC2=CC(=O)CC(C)(C)C2)n1`, for which the caspase activation was -0.196% (inactive).
As for `O=C(CN(Cc1ccccc1)C(=O)CCC(=O)Nc1ccccn1)NCCc1ccccc1`, the caspase activation is -0.282% (inactive).
Then `O=C(N/N=C/c1cccc(OCc2ccccc2)c1)c1ccc(Br)o1`, with 0.285% (inactive).
On to `CC(NC(=S)Nc1ccccc1)C1COc2ccccc2O1` (stereo not drawn), for which the caspase activation is -0.247% (inactive).
Regarding `OCCC1CN(Cc2cnc(-c3ccccc3)s2)CCN1CCc1ccccc1` (stereo not drawn), the caspase activation was 0.493% (inactive).
In the case of `COC(=O)Nc1ncc(CN2CCCCC2)s1`, the caspase activation was 0.0297% (inactive).
On to `Cc1ccc(-n2[nH]c(C)c(/C=N/NC(=O)c3cccc([N+](=O)[O-])c3)c2=O)cc1C`, for which the caspase activation was -4.49% (inactive).
For `CNc1[nH]ncc1[N+](=O)[O-]`, the caspase activation was -0.643% (inactive).
To `C#CCOCCOCCOCCNc1nc(N2CCN(C(=O)[C@H](CCCN=C(N)N)n3cc(C(N)[C@@H](C)CC)nn3)CC2)nc(N2CCN(C(=O)[C@H](CO)n3cc([C@@H](N)C(C)C)nn3)CC2)n1` (stereo partly drawn) belongs 0.85% (inactive); to `COc1ccc(NC(=O)/C(Cl)=C(/Cl)S(=O)Cc2ccc(C)cc2)cn1` (stereo not drawn), 7.8% (active).
Consider `COC(=O)[C@H]1Cc2cnoc2C[C@]1(C)C(=O)O`, for which the caspase activation is -0.157% (inactive).
To `O=c1cc(CN2CCN(c3cccc(Cl)c3)CC2)c2cc3c(cc2o1)CCCC3` belongs 0.443% (inactive).
